According to PubChem BioAssay AID1508648 (National Center for Advancing Translational Sciences (NCATS), 2021):
Results filed as inconclusive are left out. A call without a number means that no potency is given here. The source made the active and inactive calls. Calls come from the whole dose curve; as a rule, active = well fitted cell-killing curve with a large enough effect; inconclusive = small, poorly fitted or top-dose-only effect, or effect the other way; inactive = flat fitted curve, though single readings scatter.

Assay: Cell viability assay in S16 Pmp22-HiBiT cells - Confirmatory screen
Conditions: S16 Schwann Pmp22-HiBiT viability, CellTiter-Glo, 24 h; series mostly up to 27.9 µM
Text: Assay Provider: Jim Inglese Ph.D. National Center for Advancing Translational Science, National Institutes of Health, Rockville, MD CMT is a heterogeneous group of neurological disorders that affect approximately 1 in 2,500 people. In particular, the most common form of CMT, CMT1A is genetically linked to the duplication of the PMP22 gene which leads to Schwann cell overexpression, thus manifesting itself as a typical case of dose-sensitive diseases. To identify small molecule compounds that can mediate the expression of PMP22 we developed a phenotypic assay screening strategy by utilizing genome editing techniques to construct Schwann cell lines containing novel reporter technology to monitor the transcriptional or translational regulation of PMP22. For high sensitivity we use a bioluminescent reporter system embedded in the 3' UTR of the PMP22 gene (S16(c9) Pmp22-F2sN) to identify compounds that inhibit gene expression. […] We can further discriminate the effect of all transcriptionally active molecules on PMP22 translation or stability with an assay that incorporates a short NLuc peptide (HiBiT) at the C-terminus of expressed PMP22 (S16(f8) PMP22-HiBiT) allowing alpha complementation and luminescence detection of membrane-associated PMP22 protein. These assays were screened against the NCATS Sytravon Library Collection. Miniaturization of these assays to 1536-well plate format for quantitative high throughput screening (qHTS) yielded rich data sets immediately from the qHTS assay (S16(c9) Pmp22-F2sN), when compared with data from a cell viability assay (Cell TiterGlo) to identify compounds that decreased the output signals through cellular toxicity to streamline the selection process of actives for subsequent characterization using the HiBiT assay (S16(f8) PMP22-HiBiT).
Cell viability assay in S16 Pmp22-HiBiT cells PROTOCOL TABLE (format as described by Inglese J, Shamu CE and Guy RK. 2007) SEQUENCE No. (e.g., 1, 2, 3, etc.); PARAMETER (e.g., Cells, Incubation, Reagent, etc.); VALUE and DESCRIPTION. 1. Cells. Add 500-1,000 cells in 4 uL in growth media (DMEM High Glucose, No Phenol Red media + 10% heat-inactivated FBS + 1% Pen/Strep supplemented media) per well into Greiner 1536-well white/solid bottom high base, TC-treated plates. 2. Compounds. Library compounds and controls added at 23nL per well, transferred by Pin Tool. 3. Incubation. Incubate plates at 37C, 5% CO2, 95% RH for 24 h. 4. Reagent. Add 3uL CellTiter-Glo per well of Greiner 1536-well plates. 5. Incubation. Incubate plates at room temperature for 15 min., protect from light. 6. Detector. Luminescence measured using CCD-based camera (Viewlux). NOTES (numbers refer to Sequence numbers above; values are from representative experiments) 6. Luminescence Read: Clear filter; Exposure = 1 sec, Gain = High, Speed = Slow, Binning = 2X REFERENCES: 1. Inglese J, Shamu CE and Guy RK, Reporting data from high throughput screening of small molecule libraries, Nature Chemical Biology, 2007, 3(8): 438-441. doi.org/10.1038/nchembio0807-438 2. Yasgar A, Shinn P, Jadhav A, Auld DS, Michael S, Zheng W, Austin CP, Inglese J and Simeonov A, Compound Management for Quantitative High-Throughput Screening. J. Assoc. Lab. Auto., 2008, 13: 79-89. doi: 10.1016/j.jala.2007.12.004

Q: Which Potency does the source give for CCS(=O)(=O)c1ncc(Cl)c(C(=O)Nc2c(C(=O)c3ccc(C)cc3)oc3ccccc23)n1 here?
A: inactive

Q: For Cc1cccc(-n2c(=O)c3c(c4cc(C)ccc4n3C)n(CC(=O)NCCC3=CCCCC3)c2=O)c1, which Potency is on record?
A: inactive

Q: With COc1ccccc1CNC(=O)CSc1nnc(C)c2c(C)n(-c3ccccc3)nc12 as the compound, how does the Potency read?
A: inactive

Q: With Cc1ccccc1S(=O)(=O)Cc1ccc(C(=O)N2CCN(c3cccc(Cl)c3)CC2)o1 as the compound, how does the Potency read?
A: inactive

Q: Which Potency does the source give for CCc1ccc(C(=O)c2cn(CC(=O)Nc3ccc4c(c3)OCO4)c3ccc(CC)cc3c2=O)cc1 here?
A: 14.5 µM (active)

Q: With O=S(=O)(NCC(c1ccco1)S(=O)(=O)c1cccs1)c1ccc(Cl)cc1 (stereo not given) as the compound, how does the Potency read?
A: inactive

Q: With CCN(CC)c1ccc(NC(=O)C2COc3ccc(OC)cc3C2)c(C)c1 (stereo not given) as the compound, how does the Potency read?
A: inactive

Q: For Cc1cccc(CS(=O)(=O)c2ncc(Cl)c(C(=O)Nc3nc4ccc(F)cc4s3)n2)c1, which Potency is on record?
A: 14.5 µM (active)

Q: For COC(=O)c1ccccc1NC(=O)c1nc(S(=O)(=O)Cc2cccc(C)c2)ncc1Cl, which Potency is on record?
A: inactive

Q: For COc1cccc(-n2c(SCC(=O)c3ccc(Cl)cc3)nc3c([nH]c4ccccc43)c2=O)c1, which Potency is on record?
A: 10.2 µM (active)

Q: Which Potency does the source give for Cc1ccc(CN2C(=O)C(O)(c3c(C)[nH]c4ccccc34)c3ccccc32)cc1 (stereo not given) here?
A: inactive

Q: For Cc1ccc(S(=O)(=O)c2nnn3c2nc(NC2CCCCCC2)c2sccc23)cc1C, which Potency is on record?
A: inactive

Q: Which Potency does the source give for CCOc1cc(CNc2ccc(O)cc2)cc(Br)c1OCc1ccccc1 here?
A: inactive

Q: Which Potency does the source give for CCC(C)NC(=O)C1CCN(C(=O)c2cc3sccc3n2Cc2ccc(Cl)cc2)CC1 (stereo not given) here?
A: 11.5 µM (active)

Q: Which Potency does the source give for COc1ccccc1Nc1nn2c(=O)c3ccc(C(=O)Nc4ccc(F)cc4)cc3nc2s1 here?
A: 7.24 µM (active)

Q: For COc1ccc(NC(=O)Cn2c(=O)n(CCC(=O)NCc3ccccc3OC)c(=O)c3ccccc32)cc1Cl, which Potency is on record?
A: 16.2 µM (active)

Q: With CCOc1ccc(C(=O)c2cnc3ccc(Cl)cc3c2S(=O)(=O)c2ccc(C)cc2)cc1 as the compound, how does the Potency read?
A: inactive

Q: For COc1ccc(Cl)cc1NC(=O)CCCS(=O)(=O)c1nc(-c2ccc(OC)c(OC)c2)cc(C(F)(F)F)n1, which Potency is on record?
A: 6.45 µM (active)

Q: For Cc1ccc(C)c(NC(=O)Cn2c(=O)n(Cc3ccc4c(c3)OCO4)c(=O)c3ccc(C(=O)NC4CCCCC4)cc32)c1, which Potency is on record?
A: inactive

Q: For O=C(Cn1c(-c2cccs2)cc2cc(F)ccc21)NCCCN1CCN(c2ccccc2F)CC1, which Potency is on record?
A: inactive

Q: For O=C(CCS(=O)(=O)c1nc(-c2cccs2)cc(C(F)(F)F)n1)Nc1ccc(OC(F)(F)F)cc1, which Potency is on record?
A: inactive

Q: For COc1ccccc1Nc1c2c(nc3ccc(NC(=O)/C=C/c4cccc(OC)c4OC)cc13)CCCC2, which Potency is on record?
A: 5.13 µM (active)

Q: For CCCn1c(=N)c(C(=O)NC(C)c2ccccc2)cc2c(=O)n3ccccc3nc21 (stereo not given), which Potency is on record?
A: inactive

Q: Which Potency does the source give for CCN(CC)CCNC(=O)c1cc(-c2ccc(Br)s2)nc2ccccc12 here?
A: 10.2 µM (active)

Q: For Cc1ccc(NC(=O)N2CCc3cc(S(=O)(=O)N4CCC(C)CC4)ccc32)cc1F, which Potency is on record?
A: inactive

Q: With CCCCCS(=O)(=O)c1oc(-c2cccs2)nc1S(=O)(=O)c1ccc(C)cc1 as the compound, how does the Potency read?
A: 18.2 µM (active)

Q: For Cc1cc(NC(=O)C2CCCN(S(=O)(=O)c3cccc4nonc34)C2)ccc1Br (stereo not given), which Potency is on record?
A: inactive

Q: For Cc1cc(C)c(NC(=O)Cn2c(=O)n(Cc3ccco3)c(=O)c3ccc(C(=O)NC4CCCC4)cc32)c(C)c1, which Potency is on record?
A: inactive

Q: With COc1ccc(NC(=O)CCS(=O)(=O)c2nc(-c3cccs3)cc(C(F)(F)F)n2)cc1 as the compound, how does the Potency read?
A: inactive

Q: With COc1ccc(Br)c2c1-c1nc(NC(=O)c3cccc(C)c3)sc1C2 as the compound, how does the Potency read?
A: inactive

Q: For Cc1ccc(OCC(=O)Nc2ccc3nc(SCC(=O)N4CCc5ccccc54)sc3c2)cc1, which Potency is on record?
A: inactive

Q: Which Potency does the source give for Cc1c(Cl)cccc1NC(=O)c1oc2ccc(S(=O)(=O)N3CCC4(CC3)OCCO4)cc2c1C here?
A: inactive

Q: Which Potency does the source give for CCC(Sc1nc2ccccc2c2nc(-c3ccccc3)nn12)C(=O)Nc1cccc(OC)c1 (stereo not given) here?
A: inactive

Q: With COc1ccc(-c2cc(C(F)(F)F)nc(S(C)(=O)=O)n2)cc1 as the compound, how does the Potency read?
A: 18.2 µM (active)

Q: Which Potency does the source give for CCOC(=O)c1c(NC(=O)c2nc(S(C)(=O)=O)ncc2Cl)sc(C(C)=O)c1C here?
A: 4.57 µM (active)

Q: Which Potency does the source give for CCC(=O)C1=C(c2cccc([N+](=O)[O-])c2)N(C(=O)CC)n2c(nnc2-c2ccccc2)S1 here?
A: inactive

Q: For O=C(Cn1c(-c2cccs2)cc2ccccc21)NCCCN1CCN(c2ccc(F)cc2)CC1, which Potency is on record?
A: inactive

Q: With COc1ccc(Br)cc1CC1C(=O)Nc2ccccc21 (stereo not given) as the compound, how does the Potency read?
A: inactive

Q: For CCCN1CCN(CCCNC(=O)Cn2c(-c3cccs3)cc3ccccc32)CC1, which Potency is on record?
A: inactive

Q: For COC(=O)c1c(-c2ccc(Cl)cc2)noc1N1CCN(c2cccc(C(F)(F)F)c2)CC1, which Potency is on record?
A: 10.2 µM (active)
